Results: PubChem BioAssay (NCATS)
Several values for one entry are separate records, joined by “and”; a condition that tells them apart may be missing. Identical values can stand only once. Inconclusive results are not listed. Activity calls are given as the source filed them. Calls come from the whole dose curve; as a rule, active = well fitted inhibition curve with a large enough effect; inconclusive = small, poorly fitted or top-dose-only effect; inactive = flat fitted curve, though single readings scatter.

What was measured:
[1] = tested on: ECU; assay: qHTS profiling for inhibitors of Plasmodium falciparum proliferation (AID 504749); details: P. falciparum in erythrocytes, SYBR Green DNA, 72 h; series mostly up to 28.7 µM
How it was run: (§1)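 In a 72 h erythrocytic culture (37 C, humidified, 5% CO2) at 2.5% hematocrit and 0.3% starting parasitemia, compounds were tested; SYBR Green I in detergent lysis buffer stained parasite DNA overnight.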

[2] = tested on: FAB9; assay: as above; details: P. falciparum in erythrocytes, SYBR Green DNA, 72 h; series mostly up to 28.7 µM
How it was run: as §1

[3] = tested on: GB4; assay: as above; details: P. falciparum in erythrocytes, SYBR Green DNA, 72 h; series mostly up to 28.7 µM
How it was run: as §1

[4] = tested on: HB3; assay: as above; details: P. falciparum in erythrocytes, SYBR Green DNA, 72 h; series mostly up to 28.7 µM
How it was run: as §1

[5] = tested on: ICS; assay: as above; details: P. falciparum in erythrocytes, SYBR Green DNA, 72 h; series mostly up to 28.7 µM
How it was run: as §1

[6] = tested on: JCK; assay: as above; details: P. falciparum in erythrocytes, SYBR Green DNA, 72 h; series mostly up to 28.7 µM
How it was run: as §1

[7] = tested on: N140; assay: as above; details: P. falciparum in erythrocytes, SYBR Green DNA, 72 h; series mostly up to 28.7 µM
How it was run: as §1

[8] = tested on: P93_24; assay: as above; details: P. falciparum in erythrocytes, SYBR Green DNA, 72 h; series mostly up to 28.7 µM
How it was run: as §1

[9] = tested on: P94_40; assay: as above; details: P. falciparum in erythrocytes, SYBR Green DNA, 72 h; series mostly up to 28.7 µM
How it was run: as §1

[10] = tested on: PAD; assay: as above; details: P. falciparum in erythrocytes, SYBR Green DNA, 72 h; series mostly up to 28.7 µM
How it was run: as §1

[11] = tested on: PC15; assay: as above; details: P. falciparum in erythrocytes, SYBR Green DNA, 72 h; series mostly up to 28.7 µM
How it was run: as §1

[12] = tested on: PC26; assay: as above; details: P. falciparum in erythrocytes, SYBR Green DNA, 72 h; series mostly up to 28.7 µM
How it was run: as §1

[13] = tested on: PC49; assay: as above; details: P. falciparum in erythrocytes, SYBR Green DNA, 72 h; series mostly up to 28.7 µM
How it was run: as §1

[14] = tested on: SC27B; assay: as above; details: P. falciparum in erythrocytes, SYBR Green DNA, 72 h; series mostly up to 28.7 µM
How it was run: as §1

[15] = tested on: TAB109; assay: as above; details: P. falciparum in erythrocytes, SYBR Green DNA, 72 h; series mostly up to 28.7 µM
How it was run: as §1

[16] = tested on: TAB113; assay: as above; details: P. falciparum in erythrocytes, SYBR Green DNA, 72 h; series mostly up to 28.7 µM
How it was run: as §1

[17] = tested on: TAB165; assay: as above; details: P. falciparum in erythrocytes, SYBR Green DNA, 72 h; series mostly up to 28.7 µM
How it was run: as §1

[18] = tested on: CRL-7250; assay: Cytotoxic Profiling of Annotated Libraries Using Quantitative High-Throughput Screening (AID 1296008); details: Five cell lines viability, CellTiter-Glo ATP luminescence, 48-72 h; max response: stronger effect = lower value; for max response: % is set by controls: 0 for no effect and ±100 for the full control effect
How it was run: (§2)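 Cytotoxicity was measured as CellTiter-Glo ATP luminescence, read after 10 min at room temperature. Compound treatment of the cells lasted 48 or 72 hr at 37 degrees Celsius in a qHTS format.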

[19] = tested on: HEK293; assay: as above; details: Five cell lines viability, CellTiter-Glo ATP luminescence, 48-72 h; max response: stronger effect = lower value
How it was run: as §2

[20] = tested on: W2; assay: qHTS profiling for inhibitors of Plasmodium falciparum proliferation (AID 504749); details: P. falciparum in erythrocytes, SYBR Green DNA, 72 h; series mostly up to 28.7 µM
How it was run: as §1
Note: nearly all actives have a fitted effect of over 60% in size.
Potency is the fitted concentration of half-maximal effect.

CCOc1ccc(NC(=O)CC(C)O)cc1 (stereo unspecified)
inactive: Potency [1] | Potency [2] | Potency [3] | Potency [4] | Potency [5] | Potency [6] | Potency [7] | Potency [8] | Potency [9] | Potency [10] | Potency [11] | Potency [12] | Potency [13] | Potency [14] | Potency [15] | Potency [16] | Potency [17] | max response [18] -0.463% | max response [19] 2.44%

CCOC(=O)OC(C)OC1=C(C(=O)Nc2ccccn2)N(C)S(=O)(=O)c2ccccc21 (stereo unspecified)
inactive: Potency [1] | Potency [2] | Potency [3] | Potency [4] | Potency [5] | Potency [6] | Potency [7] | Potency [8] | Potency [9] | Potency [10] | Potency [11] | Potency [12] | Potency [13] | Potency [14] | Potency [15] | Potency [16] | Potency [17] | outcome [18] | outcome [19]

C=CCc1ccc(O)c(OC)c1
inactive: Potency [1] | Potency [2] | Potency [3] | Potency [4] | Potency [5] | Potency [6] | Potency [7] | Potency [9] | Potency [10] | Potency [11] | Potency [12] | Potency [13] | Potency [14] | Potency [15] | Potency [16] | Potency [17] | Potency [20] | outcome [18] | outcome [19]

CCCCCCCCCCCCCCCC[N+](C)(C)CC
active: Potency [1] 5.01 µM | Potency [2] 7.94 µM | Potency [3] 3.79 µM | Potency [4] 7.08 µM | Potency [5] 1.41 µM | Potency [7] 4.47 µM | Potency [8] 5.62 µM | Potency [9] 3.98 µM | Potency [10] 8.91 µM | Potency [11] 8.91 µM | Potency [12] 5.36 µM | Potency [14] 5.62 µM | Potency [15] 4.47 µM | Potency [16] 5.01 µM | Potency [17] 4.47 µM | Potency [20] 3.79 µM | Potency [18] 6.68 µM | Potency [19] 2.99 µM

O=C1c2ccccc2C(=O)C1c1ccccc1
inactive: Potency [1] | Potency [2] | Potency [3] | Potency [4] | Potency [5] | Potency [6] | Potency [7] | Potency [8] | Potency [9] | Potency [10] | Potency [11] | Potency [12] | Potency [13] | Potency [14] | Potency [15] | Potency [16] | Potency [17] | Potency [20] | max response [18] -3.39% | outcome [19]

C[C@H](O)C(=O)Nc1c(I)c(C(=O)NC(CO)CO)c(I)c(C(=O)NC(CO)CO)c1I
inactive: Potency [1] | Potency [2] | Potency [3] | Potency [4] | Potency [5] | Potency [6] | Potency [7] | Potency [8] | Potency [9] | Potency [10] | Potency [11] | Potency [12] | Potency [13] | Potency [14] | Potency [15] | Potency [16] | Potency [17] | Potency [20] | outcome [18] | max response [19] -5.81%

COC(=O)C1=C(C)NC(C)=C(C(=O)O[C@@H]2CCCN(Cc3ccccc3)C2)[C@@H]1c1cccc([N+](=O)[O-])c1
active: Potency [18] 15 µM | Potency [19] 11.9 µM and 8.2 µM

C[C@]12CCC(=O)C=C1CC[C@H]1[C@@H]3CC[C@](O)(C(=O)CO)[C@@]3(C)C[C@H](O)[C@@]12F
inactive: Potency [1] | Potency [2] | Potency [3] | Potency [4] | Potency [5] | Potency [6] | Potency [7] | Potency [8] | Potency [9] | Potency [10] | Potency [11] | Potency [12] | Potency [13] | Potency [14] | Potency [15] | Potency [17] | Potency [20] | max response [18] -14.8% | max response [19] -5.58%

Cc1c(C(C)C)c(=O)n(-c2ccccc2)n1C
inactive: Potency [1] | Potency [2] | Potency [3] | Potency [4] | Potency [5] | Potency [6] | Potency [7] | Potency [8] | Potency [9] | Potency [10] | Potency [11] | Potency [12] | Potency [13] | Potency [14] | Potency [15] | Potency [16] | Potency [17] | Potency [20] | max response [18] 0.671% | outcome [19]
